Experimental findings from PubChem BioAssay AID687030 (Broad Institute, 2013) are described below.

Screen size: about 1,400 compounds; about 10 (0.7%) were called active. The list is a sample of the results. Entries with a potency or affinity are not part of this list. Values without a mark were called inactive. The rule behind the calls is not given here.

The experiment is described as follows: BHK-21 cell toxicity, dose response, cytotoxicity control, plate reader, cherry-pick samples (AID 687030).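 Note: cells were exposed to compound for three days before reading.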 The following applies: BHK-21 cells; series mostly up to 19.5 µM; activity change, negative = toxicity: at the top concentration.
On to `O=C(Nc1ccc(Cl)cc1)N(CCCN1CCOCC1)Cc1cccs1`, for which the “activity change, negative = toxicity” value was -0.064%.
Turning to `NC[C@H](Cc1ccccc1)NCCCCC1CCCCC1`, the “activity change, negative = toxicity” value was 5.93%.
The value for `CO[C@@H](CN(C)C(=O)c1cc(Cl)cc(Cl)c1)[C@H](C)CN(C(=O)Nc1ccc(F)cc1)[C@@H](C)CO` was 4.92%; that for `COc1cccc(CNC(=O)[C@H]2CCCN2C(=O)C2CCCN2C(=O)c2ccc(OC)c(F)c2)c1` (some centres not stated) was 5.15%; that for `CCCNC(=O)[C@H]1[C@H](CO)[C@H]2Cn3c(cccc3=O)[C@H]2N1Cc1ccccc1Cl` was -3.48% [at 21 µM].
The same measure for `COc1ccc(-c2sc3cc4c(cc3c2C#Cc2cncn2C)OCO4)cc1`: -2.31%.
As to `CC(=O)Nc1cccc(OCCCNC(=O)c2ccc(C(C)(C)C)cc2)c1`, the “activity change, negative = toxicity” value was -2.02%.
Regarding `CC(C)(C)c1ccc(C(=O)Nc2ccc3c(c2)C(=O)NC3=O)cc1`, the “activity change, negative = toxicity” value was 5.72%.
The value for `CN1C(=O)c2cc(NC(=O)NCc3ccccc3)ccc2OC[C@H]2O[C@H](CC(=O)NCC3CCCCC3)CC[C@H]21` was -2.23%; that for `Cc1ccccc1OCCC(=O)OCC(=O)NCCc1ccc(S(N)(=O)=O)cc1` was -0.913%; that for `C[C@H](CO)N1C[C@H](C)[C@@H](CN(C)Cc2ccc3c(c2)OCO3)OCCCC[C@H](C)Oc2ccc(N(C)C)cc2C1=O` was 2.33%.
The value for `CSc1ccccc1NC(=O)c1cc2c(=O)n3ccccc3nc2s1` was 2.33%; that for `CCN(CC)CCCNc1nc(C)cc(COC)c1C#N` was -3.72%; that for `O=C(OCc1ccccc1)N1CCCC2CC1c1ccccc12` (configuration not stated) was -1.75%.
For `CCCCN(C(=O)c1ccc2c(c1)NC(=O)CS2)c1ccccc1`, the “activity change, negative = toxicity” value was 4.54%.
Regarding `COc1cccc(OC)c1C(=O)N1CCN(Cc2c[nH]c3ccccc23)CC1`, the “activity change, negative = toxicity” value was -1.55%.
Consider `O=C(c1ccc(CNc2c(N3CCCC3)c(=O)c2=O)cc1)N1CCN(C2CCCCC2)CC1`, for which the “activity change, negative = toxicity” value was -6.28%.
The same measure for `CCOc1ccccc1-c1nnc(CS(=O)(=O)c2ccccc2)o1`: 1.34%; for `CCOC(=O)c1ccc(NC(=O)c2nc[nH]c2C(=O)NC2CCN(C(=O)OC(C)(C)C)CC2)cc1`: 1.41%; for `Cc1cccc(N(C)c2cc(C)nc3nc(C)nn23)c1`: -4.81%.
The same measure for `COCc1cccc(-c2csc(C(N)c3ccc(F)c(F)c3)n2)c1` (configuration not stated): -4.14%; for `COc1ccc(S(=O)(=O)N2CCCCN3[C@H](CO)[C@H](c4ccc(C5=CCCC5)cc4)[C@@H]3C2)cc1`: -2.71%; for `COC(=O)c1ccc(NC(=O)C2CC3CCC2C3)cc1` (configuration not stated): -2.2%.
In the case of `COc1ccc(C2(C)CC(C)(C)Nc3ccccc32)cc1` (configuration not stated), the “activity change, negative = toxicity” value was 0.418%.
For `CC(C)(O)C#Cc1ccc([C@@H]2[C@@H](CO)N3CCCCN(C(=O)c4ccc(F)cc4)C[C@@H]23)cc1`, the “activity change, negative = toxicity” value was 6.25%.
With `O[C@@H]1CN(Cc2cccs2)[C@@H](c2ccccc2)C[C@H]1n1cc(-c2ccc(F)cc2)nn1`, the “activity change, negative = toxicity” value was 3.94%.
As for `COC(=O)c1c(NC(=O)CC2Sc3ccc(C(F)(F)F)cc3NC2=O)sc(C)c1C` (configuration not stated), the “activity change, negative = toxicity” value is 3.54%.
The same measure for `COC(=O)c1ccc2nc(-c3ccc(F)cc3)c(Cc3ccccc3OC)n2c1`: 4.29%.
For the compound `CC(C)C(NS(=O)(=O)c1ccc2c(c1)C(C)(C)C(=O)N2C)C(=O)NCc1ccccc1Cl` (configuration not stated), the “activity change, negative = toxicity” value is -2.05%.
For the compound `COc1ccc2c3c(n(C)c2c1)[C@H](CO)N(C(=O)Nc1ccccc1F)CC31CN(C)C1`, the “activity change, negative = toxicity” value is 2.87% [at 21 µM].
The value for `C[C@H]1CN([C@@H](C)CO)C(=O)c2cc(NC(=O)CCCN(C)C)ccc2O[C@@H]1CN(C)S(=O)(=O)c1ccc(Cl)cc1` was 11.6% [at 21 µM].
The value for `Cc1ccccc1OCCCCN1CCCCC1` was -3.74%; that for `Cc1ccc(SC[C@H](Cc2ccccc2)N2CC[C@@H](C)CCC2=O)cc1` was 13.1% [at 10 µM]; that for `CC(C)c1ccc(NC(=O)Nc2nc(C(N)c3ccccc3Cl)cs2)cc1` (configuration not stated) was 1.49%.
The value for `Cc1ccc(N(C)C(=O)N2CCN(S(=O)(=O)c3ccc(C)cc3)CC2)cc1` was 1.54%; that for `CCOC(=O)c1[nH]c2ccccc2c1NC(=O)c1ccc2c(c1)OCO2` was -0.148%; that for `Cc1cccc(N(C(=O)Cn2nnc3ccccc32)C(C(=O)NC(C)(C)C)c2ccsc2)c1` (configuration not stated) was -2.95%.
Consider `O=C(CNC(=O)N1CC(=O)Nc2ccccc21)NCc1ccc(F)cc1`, for which the “activity change, negative = toxicity” value was 0.609%.
As for `Cc1noc(C)c1S(=O)(=O)N(C)C[C@H]1OCCCC[C@@H](C)Oc2ccc(NC(=O)Nc3ccc4c(c3)OCO4)cc2C(=O)N([C@@H](C)CO)C[C@H]1C`, the “activity change, negative = toxicity” value is -2.3%.
With `CCOC(=O)c1[nH]c(C)c(C(=O)OCC(=O)N2CC(=O)Nc3ccccc32)c1C`, the “activity change, negative = toxicity” value was -1.55%.
As to `CC1CCCCN1CCCNC(=O)c1ccc2nc(N3CCCCC3)sc2c1` (configuration not stated), the “activity change, negative = toxicity” value was -1.24%.
For the compound `CCOC(=O)c1sc(NC(=O)c2ccncc2)c(C#N)c1C`, the “activity change, negative = toxicity” value was 2.78%.
The same measure for `CC(C)C(=O)Nc1nnc(S(=O)(=O)N2CCc3ccccc32)s1`: -1.38%; for `Fc1ccc(CCN2CCN=C2Nc2ccccc2)cc1`: -3.21%; for `CCC(C)[C@H]1COCCS(=O)(=O)N1Cc1ccc(Br)cc1` (some centres not stated): -1.52%.
For `O=C(N[C@@H]1C=C[C@H](CC(=O)N2CCc3ccccc3C2)O[C@@H]1CO)C1CCC1`, the “activity change, negative = toxicity” value was 3.49%.
The same measure for `COc1cc2cc(CCCOC(=O)CCC(=O)O)oc(=O)c2cc1OC`: -0.198%; for `CC1Cc2ccccc2N1S(=O)(=O)c1cnc(Cl)c(Br)c1` (configuration not stated): -8.32%; for `O=C(O)c1cccc(-c2csc(C(O)c3ccc(F)c(F)c3)n2)c1` (configuration not stated): -1.2%.
The same measure for `O=C(O)c1ccccc1C(=O)NCc1c(Cl)cccc1Sc1ccc(Cl)cc1`: 2.35%; for `COc1ccc(CCN2CC(C(=O)NCCc3cn[nH]c3)CCC2=O)cc1` (configuration not stated): -3.58%; for `CNC(=O)C[C@H]1CC[C@@H]2[C@H](COc3ccc(NC(=O)c4ccc(F)c(F)c4)cc3C(=O)N2C)O1`: 2.5% [at 21 µM].
As to `COc1cc2c(cc1OC)CN(C(=O)CCOc1ccccc1C)CC2`, the “activity change, negative = toxicity” value was 1.41%.
For `N#Cc1cccnc1N1CCN(C(=O)c2ccccc2)CC1`, the “activity change, negative = toxicity” value is -6.78%.
For `O=C(NCC[C@H]1CC[C@H](NS(=O)(=O)c2ccc(Oc3ccccc3)cc2)[C@@H](CO)O1)C1CC1`, the “activity change, negative = toxicity” value is -1.83%.
The value for `CCCCCc1c(-c2ccccc2OC)ncn1CCc1ccccc1OC` was -3.51%.
On to `O=C(Nc1cccc(S(=O)(=O)N2CCCCCC2)c1)c1ccc2ccccc2n1`, for which the “activity change, negative = toxicity” value was 1.68%.
The value for `Cc1ccc(C(=O)O/N=C(\N)c2ccccn2)cc1` was -4.24%; that for `CCc1nc2ccc(C(=O)N(CC)CCN(C)C)cn2c1N(C)C(=O)c1cccc(OC)c1` was 11%.
The same measure for `C[C@@H]1CN([C@@H](C)CO)C(=O)c2cc(NS(=O)(=O)c3ccc(Cl)cc3)ccc2O[C@@H](C)CCCCO[C@H]1CN(C)CC1CC1`: -1.91%; for `O=C(c1cc(C2CC2)on1)N1CCCC(N2CCN(c3cccc(C(F)(F)F)c3)CC2)C1` (configuration not stated): 1.75%.
In the case of `O=C(c1ccncc1)N1CCCC(N2CCN(c3cccc(C(F)(F)F)c3)CC2)C1` (configuration not stated), the “activity change, negative = toxicity” value was 1.83%.
The value for `O=S(=O)(NCc1c(Cl)cccc1Oc1ccccc1)c1ccccc1` was -4.45%; that for `CCOc1ccc(C(=O)NCC(=O)N2CCCCCCC2)cc1` was -5.62%; that for `O=C(O)C[C@H]1C=C[C@@H](NC(=O)CCN2CCCCC2)[C@@H](CO)O1` was 6.26%.
In the case of `CC1CCOC(c2coc3ccccc3c2=O)O1` (configuration not stated), the “activity change, negative = toxicity” value is -2.55%.
The value for `COc1ccc(Br)cc1[C@H]1[C@H]2C=CC[C@@H](C)[C@@H]2C(=O)N1Cc1ccccc1` was 4.79%.
With `O=C(Nc1cccc(-n2cnnn2)c1)C1CCCN(C(=O)Cc2cccc(Cl)c2)C1` (configuration not stated), the “activity change, negative = toxicity” value is 1.47%.
Take `CC(C)CN(C(=O)c1cc(Cl)nc2ccccc12)c1c(N)n(Cc2ccccc2)c(=O)[nH]c1=O`: the “activity change, negative = toxicity” value is 4.68%.
The same measure for `O=C(O)[C@H]1[C@H](CO)[C@H]2Cn3c(ccc(/C=C/c4ccccc4)c3=O)[C@H]2N1C(=O)c1cnccn1`: -3.31%.
The same measure for `CN(CC(=O)Nc1ccc(F)cc1)C(=O)COC(=O)c1nc(Cl)ccc1Cl`: 3.06%; for `CC(C)(C)OC(=O)CNC(=O)c1[nH]cnc1C(=O)N[C@@H](Cc1ccccc1)C(=O)OC(C)(C)C`: 7.08%; for `CCOc1ncccc1C(=O)NNC(=O)c1cccc(S(=O)(=O)Nc2ccccc2OC)c1`: 2.97%.
Consider `COc1cccc(N2CCN(C(=O)c3cccc(NC4=NC5CS(=O)(=O)CC5S4)c3)CC2)c1` (configuration not stated), for which the “activity change, negative = toxicity” value was -7.17%.
As for `CC(=O)Nc1cccc2ncccc12`, the “activity change, negative = toxicity” value is -1.27%.
The value for `COc1cc(NC(C)=O)c2ncccc2c1Br` was 7.72%; that for `OC(COC(c1ccc(F)cc1)c1ccc(F)cc1)CN1CCCC1` (configuration not stated) was 3.3%.
The value for `Cc1ccc(C(=O)Nc2ccc(CN3CCCCC3)cc2)c(C)c1` was 4.85%; that for `CN1CCC2CC1c1cc(-c3ccc(C(F)(F)F)cc3)ccc12` (configuration not stated) was 6.96%.
The value for `O=C(C[C@@H]1CC[C@H]2[C@@H](COC[C@@H](O)CN2Cc2cccc(Cl)c2)O1)N1CCOCC1` was -4.37%; that for `O=C(C[C@H]1CC[C@H]2[C@@H](COC[C@@H](O)CN2Cc2cccc(C(F)(F)F)c2)O1)NCc1ccc(F)cc1` was 3.27%; that for `C[C@@H]1CCCCO[C@H](CN(C)S(=O)(=O)c2ccccc2)[C@@H](C)CN([C@@H](C)CO)C(=O)c2cc(NC(=O)CCCN(C)C)ccc2O1` was 1.9%.
Consider `COc1ccc(S(=O)(=O)N(C)C[C@@H]2Oc3ccc(NS(=O)(=O)c4ccccc4)cc3C(=O)N([C@H](C)CO)C[C@H]2C)cc1`, for which the “activity change, negative = toxicity” value is 3.26%.
The value for `CCNC(=O)C[C@H]1CC[C@H]2[C@@H](COC[C@@H](O)CN2Cc2ccc(Cl)c(Cl)c2)O1` was -6.91%.
The value for `CCNC(=O)C[C@H]1CC[C@H]2[C@@H](COC[C@H](O)CN2Cc2ccc(Cl)c(Cl)c2)O1` was 0.129%; that for `CCC1CN(S(=O)(=O)c2ccc3c(c2)NC(=O)CC(=O)N3)c2cc(Cl)ccc2O1` (configuration not stated) was 1.53%; that for `Cc1cc(OCC(=O)NC(Cc2c[nH]c3ccc(O)cc23)C(=O)O)c2c(C)c(C)c(=O)oc2c1` (configuration not stated) was 1.75%.
The value for `COc1cccc(CNC(=O)[C@@H]2CCCN2C(=O)[C@H]2CCCCN2C(=O)c2ccc(Cl)cc2)c1` was -5.85%; that for `CCCCn1c(N)c(N(CC)C(=O)c2cc(C)cc(C)c2)c(=O)[nH]c1=O` was -0.06%; that for `CC(C)CCC(O)(c1ccccc1)C(CN1CCOCC1)c1ccccc1` (configuration not stated) was 0.142%.
On to `C[C@@H]1CCCCO[C@H](CN(C)S(=O)(=O)c2ccc(Cl)cc2)[C@H](C)CN([C@H](C)CO)C(=O)c2cc(N(C)C)ccc2O1`, for which the “activity change, negative = toxicity” value was 3.31%.
As for `C=CCOc1ccccc1CN1CCC(Cc2ccccc2)CC1`, the “activity change, negative = toxicity” value is -7.66%.
